# TDP1 block: blocks human tyrosyl-DNA phosphodiesterase 1; Potency, µM (top dose mostly 130 µM), for the others: at the top dose activity change, negative = inhibition, hits mostly inhibitors; recombinant TDP1, AlphaScreen DNA substrate cleavage; Q9NUW8; hit rate 0.28% among 350,000; note: potency is the fitted concentration of half-maximal effect; % is set by controls: 0 for no effect and ±100 for the full control effect; nearly all actives have a fitted effect of over 40% in size
# Target sequence (Q9NUW8 whole entry, looked up): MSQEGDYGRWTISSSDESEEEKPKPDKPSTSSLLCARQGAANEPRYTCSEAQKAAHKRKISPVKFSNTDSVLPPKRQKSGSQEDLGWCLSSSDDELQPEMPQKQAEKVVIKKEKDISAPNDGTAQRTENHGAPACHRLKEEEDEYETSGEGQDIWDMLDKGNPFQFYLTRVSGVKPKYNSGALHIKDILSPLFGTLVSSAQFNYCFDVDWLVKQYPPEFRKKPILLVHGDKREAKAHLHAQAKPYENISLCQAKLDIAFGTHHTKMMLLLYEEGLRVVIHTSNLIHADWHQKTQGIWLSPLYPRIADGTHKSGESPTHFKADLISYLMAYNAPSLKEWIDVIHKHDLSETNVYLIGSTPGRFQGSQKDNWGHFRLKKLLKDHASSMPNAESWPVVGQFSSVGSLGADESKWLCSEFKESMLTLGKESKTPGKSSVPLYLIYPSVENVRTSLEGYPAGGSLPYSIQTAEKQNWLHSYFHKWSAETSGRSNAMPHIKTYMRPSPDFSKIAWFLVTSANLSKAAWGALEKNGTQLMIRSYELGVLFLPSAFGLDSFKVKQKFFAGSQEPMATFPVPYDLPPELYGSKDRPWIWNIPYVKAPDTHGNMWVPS
#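 Enzyme-compound mixtures sat 15 min at room temperature, followed by a 5 min reaction with 15 nM final substrate and 10 min with AlphaScreen beads. Recombinant human Tdp1 was used at 1 nM final.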
# DT40 TDP1 CPT: growth inhibition of DT40 Tdp1-/-;hTDP1 cells with camptothecin (screen for TDP1 inhibitors); chicken DT40 Tdp1-/-;hTDP1 cells + 20 nM CPT, ATP luminescence, 48 h; Potency, µM (titrated, usually from 46.2 µM), for the others: at the highest dose activity change, negative = growth inhibition, most hits filed as inhibitors; hit rate 12% among 420,000; AID 686979; note: potency is the fitted concentration of half-maximal effect; % is set by controls: 0 for no effect and ±100 for the full control effect; nearly all actives have a fitted effect of over 55% in size
#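 Chicken DT40 Tdp1-/- cells complemented with human TDP1, 400 cells/well, exposed to compounds plus 20 nM camptothecin for at least 48 h at 37 C; viability read as ATP content by CellTiter-Glo luminescence.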
# TGFb inhibitor: TGF-b pathway inhibition; HepG2 CAGA-GFP TGF-b/SMAD3 reporter, GFP fluorescence, 18 h; TGF-beta stimulated, 500 pg/mL final; Potency, µM (titrated, usually from 46.1 µM), for the others: top-dose activity, negative = inhibition, hits mostly inhibitors; hit rate 1.2% among 410,000; note: potency is the fitted concentration of half-maximal effect; % is set by controls: 0 for no effect and ±100 for the full control effect; nearly all actives have a fitted effect of over 65% in size
#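 Read-out: total well GFP (ex488/em500-530) summed from mean per-cell fluorescence. Cells: HEPG2 CAGA-GFP, 1% FBS DMEM, 18 h at 37 degrees C with 500 pg/mL final TGF-beta. Unstimulated wells served as the full-inhibition control; stimulated DMSO wells = 0%.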
# DT40 TDP1 no CPT: qHTS for Inhibitors of human tyrosyl-DNA phosphodiesterase 1 (TDP1): qHTS in cells in absence of CPT | DT40 Tdp1-/- hTDP1 cells, no CPT, ATP luminescence, 48 h | Potency, µM (doses to about 46.2 µM), inactives show at the top dose activity change, negative = growth inhibition, most hits filed as inhibitors | hit rate 15% among 420,000; note: potency is the fitted concentration of half-maximal effect; % is set by controls: 0 for no effect and ±100 for the full control effect; nearly all actives have a fitted effect of over 55% in size
#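 DT40 Tdp1-/-;hTDP1 cells, no CPT (DMSO vehicle only), 400 cells/well; compounds pin-transferred; ≥48 hr, 37 °C; CellTiter-Glo 30 min RT dark, luminescence read.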
# HepG2 tox: counter-screen for TGF-b inhibitors: cytotoxicity in HepG2 cells | hit rate 0.76% among 410,000 | HepG2 CAGA-GFP viability, ATP luminescence, 18 h | Potency, µM (titrated, usually from 46.1 µM), without a hit: at the top dose activity change, negative = cytotoxicity, most hits filed as cytotoxic; note: potency is the fitted concentration of half-maximal effect
#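 HepG2 CAGA-GFP cells (1000/well, DMEM with 1% FBS) received compound, then TGF-beta at 500 pg/mL final, and were incubated 18 hours at 37 degrees C. Viability was read by CellTiter-Glo luminescence. Media-only wells were set as complete cell-killing and DMSO as no toxicity.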
# IL-1B inflam inh: inhibitors of inflammasome signaling (IL-1 beta secretion); THP-1 LPS/ATP IL-1B secretion, AlphaLISA, 16 h; hits give low values; activity change, % at 57.5 µM; hit rate 4.7% among 360,000; in the data active = activity change below about -50%; inconclusive = mostly about -30% to -49%; note: % is set by controls: 0 for no effect and ±100 for the full control effect
#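 THP-1 cells pretreated 1 hr with compounds (up to 57.5 uM final), then stimulated with LPS (250 ng/mL final) plus ATP (1.25 mM final); secreted IL-1B measured by AlphaLISA after 16 hr, decreased signal indicating inhibition.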
# * = called active by the depositor; ? = inconclusive; . = no result given; [ ] = dose if it differs, or a comment. Rows were chosen to be rich in hits. Some 19% of all compounds tested hit in one or more screens of this group. Unless noted, calls come from the whole dose curve; as a rule, active = well fitted curve in the direction sought with a large enough effect; inconclusive = small, poorly fitted or top-dose-only effect, or another doubt; inactive = no such curve, though single readings can be large; an effect the other way counts as inactive or inconclusive.
SMILES,TDP1 block,DT40 TDP1 CPT,TGFb inhibitor,DT40 TDP1 no CPT,HepG2 tox,IL-1B inflam inh
CCOc1ccc(-c2cc(C(=O)N3CCN(c4cccc(C)c4)C(C)C3)c3ccccc3n2)cc1 (centres undefined),7.8%,16.4µM*,-13.4%,7.31µM*,3.2%,.
O=C(Nc1ccccc1N1CCCCC1)c1ccc(-c2cc(Cl)ccc2Cl)o1,.,-1.8%,2.7%,-6.0%,-1.1%,10.7
c1ccc(-c2nc(N3CCN(c4ccccc4)CC3)nc(-n3ccnc3)n2)cc1,7.3%,?,-1.7%,16.4µM*,-3.6%,?
Nc1ccc(Oc2ccccc2-c2ccccc2)cc1,.,4.6%,-0.2%,-26.7%,17.5%,-56.8*
CCO[C@@H]1OC(C(=O)N2CCN(Cc3ccccc3)CC2)=C[C@H](c2ccc(Br)cc2)[C@H]1CCCO,5.1%,?,-25.9%,23.1µM*,-3.6%,-22.2
COc1ccc(-c2cc(-c3ccccc3)nc(SCC(=O)Nc3nccs3)c2C#N)cc1,2.7%,?,-5.2%,8.2µM*,-1.4%,67.8
COc1cccc(CNC(=O)c2cc(S(=O)(=O)N3CCCCC3)cn2C)c1,3.0%,-18.8%,4.2%,?,-12.3%,.
CCCn1c(SCC(=O)c2cc(C)n(C3CC3)c2C)n[nH]c1=O,5.7%,-8.5%,-8.2%,-18.2%,12.1%,-7.3
O=C(NCc1ccc2c(c1)CCN2C(=O)c1ccncc1)c1ccc(Cl)cc1,2.5%,?,15.6%,?,-22.1%,.
CCOc1ccccc1CNC(=O)c1cnc2sc(N3CCCCCC3)nn2c1=O,4.5%,?,-4.5%,?,-20.4%,.
CCc1ccc(C2=NNC(=Nc3cccc(S(=O)(=O)N(C)C)c3)SC2)cc1,3.4%,20.6µM*,12.6µM*,18.4µM*,-40.8%,-69.8*
CN(c1ccccc1C(=O)N1CCN(Cc2ccc3c(c2)OCO3)CC1)S(C)(=O)=O,4.9%,2.3%,-5.2%,-8.6%,-0.9%,0.0
COc1ccc(Cl)cc1NC(=O)CN(C)C(=O)c1cc2c(s1)CCCC2,-7.0%,?,-3.6%,?,-12.5%,?
CC(C)C[C@H]1CNC(=O)C(=O)N1C[C@H]1CCCN1C[C@H](CC(C)C)N1C[C@H](CC(C)C)N(CCc2ccccc2)C(=O)C1=O,.,?,.,?,.,-74.7*
CCCCn1c(N)c(N(CCC(C)C)C(=O)CSc2nc3ccccc3n2C)c(=O)[nH]c1=O,.,-6.4%,-25.4%,-17.6%,-22.9%,-5.5
CCN(CC(=O)Nc1ccc(Br)c(C)c1)CC(=O)NC(C)C,5.8%,?,5.0%,14.6µM*,-13.6%,-2.5
O=C(COC(=O)COc1ccccc1)Nc1cccc([N+](=O)[O-])c1,2.3%,-5.8%,-1.0%,-11.9%,16.3%,-9.0
Cc1ccc(NC(=O)c2cccc(S(=O)(=O)N(C)c3ccccc3)c2)cc1S(=O)(=O)N1CCOCC1,4.2%,23.1µM*,?,23.1µM*,-4.5%,0.0
O=C(N[C@H]1CCC(=O)N([C@H](CSc2ccccc2)Cc2ccccc2)CC1)OCc1ccccc1,.,?,?,20µM*,-11.0%,-22.2
O=[N+]([O-])c1nn(-c2ccccc2)n(O)c1=NCCc1ccccc1,5.6%,6.51µM*,?,14.6µM*,-1.1%,-5.4
C=CCn1c(Cc2cccc3ccccc23)n[nH]c1=S,2.6%,20.6µM*,?,?,-31.5%,83.7
CC1CCN(S(=O)(=O)N2CCC(C(=O)NCc3ccccc3Cl)CC2)CC1,7.8%,?,0.0%,13µM*,1.0%,.
COc1cc(=O)n2c(c1C(=O)NC(C)c1ccco1)CCN(Cc1ccccc1C(F)(F)F)CC2 (centres undefined),.,-4.2%,.,?,.,.
Cc1cccc(C(=O)Nc2ccc(S(=O)(=O)N(Cc3ccccc3)c3ccccc3)cc2)c1,2.6%,?,-7.7%,10.3µM*,10.0%,.
CCC(=O)c1ccc(OCC(O)CNC(C)c2ccccc2)cc1 (centres undefined),2.7%,?,0.0%,?,-26.2%,2.9
SMILES,TDP1 block,DT40 TDP1 CPT,TGFb inhibitor,DT40 TDP1 no CPT,HepG2 tox,IL-1B inflam inh
Cc1nc(SCC(=O)N2CCC(Cc3ccccc3)CC2)[nH]c(=O)c1C,3.4%[0.505 µM],16.4µM*,?,23.1µM*,-13.4%,9.5
CCOc1ccc(NC(=O)Cn2cc(S(=O)(=O)NC)c(S(=O)(=O)NC)c2)cc1,5.6%,-3.1%,0.0%,-14.9%,-16.8%,.
COc1ccc(S[C@@H](CCN2CC[C@H](NC(=O)OCc3ccccc3)CCC2=O)c2ccccc2)cc1,3.1%,18.4µM*,12.6µM*,23.1µM*,-38.8%,-52.8*
O=C(Cn1c(=O)nc(-c2ccccc2)c2cc(Cl)ccc21)Nc1ccc(F)c(Cl)c1,3.6%,?,30.0%,?,-7.0%,.
CCCCn1c(N)c(N(Cc2ccccc2OC)C(=O)C(C)Oc2cccc(Cl)c2)c(=O)[nH]c1=O (centres undefined),.,?,-1.7%,?,-8.8%,9.7
CCc1nc2cc(C(=O)N3CCC[C@H]3CO)cc(NC(=O)c3ccccc3OC)c2n1C,.,10.7%[9.04 µM],.,-7.0%,.,.
S=c1[nH]ncn1/N=C/c1ccc(Br)cc1,6.6%,?,14.6%,-28.5%,3.7%,-20.9
CCOC(=O)c1c(C)oc2c1cc(NS(=O)(=O)c1ccc(C)cc1)c1ccccc12,6.6%[12.3 µM],?,-0.4%,20.6µM*,-14.9%,.
